High-throughput results deposited in PubChem by National Center for Advancing Translational Sciences (NCATS).
BAZ2B block = inhibitors of human BAZ2B bromodomain; Q9UIF8; AlphaScreen BAZ2B-H3K14Ac peptide displacement; Potency, µM (series often up to 114 µM), most hits filed as inhibitors; 360,000 compounds, 4.4% hits; AID 504333; further: nearly all actives have a fitted effect of over 60% in size
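Inhibition is scored as reduced AlphaScreen emission. The BAZ2B/b-H3(5-23)K14Ac complex (50 nM each) in PBS pH 7.4, 0.01% Tween-20 meets compound (up to 110 uM) for 30 min at RT before bead addition.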
JMJD2A Tudor = inhibitors of human JMJD2A Tudor domain. AlphaScreen JMJD2A-Tudor / H3K4me3 peptide binding. 390,000 compounds, 4.4% hits. AID 504339. O75164. Potency, µM (top dose mostly 114 µM), hits mostly inhibitors; further: nearly all actives have a fitted effect of over 50% in size
Target sequence (O75164 whole entry, looked up, the tested form may be a part): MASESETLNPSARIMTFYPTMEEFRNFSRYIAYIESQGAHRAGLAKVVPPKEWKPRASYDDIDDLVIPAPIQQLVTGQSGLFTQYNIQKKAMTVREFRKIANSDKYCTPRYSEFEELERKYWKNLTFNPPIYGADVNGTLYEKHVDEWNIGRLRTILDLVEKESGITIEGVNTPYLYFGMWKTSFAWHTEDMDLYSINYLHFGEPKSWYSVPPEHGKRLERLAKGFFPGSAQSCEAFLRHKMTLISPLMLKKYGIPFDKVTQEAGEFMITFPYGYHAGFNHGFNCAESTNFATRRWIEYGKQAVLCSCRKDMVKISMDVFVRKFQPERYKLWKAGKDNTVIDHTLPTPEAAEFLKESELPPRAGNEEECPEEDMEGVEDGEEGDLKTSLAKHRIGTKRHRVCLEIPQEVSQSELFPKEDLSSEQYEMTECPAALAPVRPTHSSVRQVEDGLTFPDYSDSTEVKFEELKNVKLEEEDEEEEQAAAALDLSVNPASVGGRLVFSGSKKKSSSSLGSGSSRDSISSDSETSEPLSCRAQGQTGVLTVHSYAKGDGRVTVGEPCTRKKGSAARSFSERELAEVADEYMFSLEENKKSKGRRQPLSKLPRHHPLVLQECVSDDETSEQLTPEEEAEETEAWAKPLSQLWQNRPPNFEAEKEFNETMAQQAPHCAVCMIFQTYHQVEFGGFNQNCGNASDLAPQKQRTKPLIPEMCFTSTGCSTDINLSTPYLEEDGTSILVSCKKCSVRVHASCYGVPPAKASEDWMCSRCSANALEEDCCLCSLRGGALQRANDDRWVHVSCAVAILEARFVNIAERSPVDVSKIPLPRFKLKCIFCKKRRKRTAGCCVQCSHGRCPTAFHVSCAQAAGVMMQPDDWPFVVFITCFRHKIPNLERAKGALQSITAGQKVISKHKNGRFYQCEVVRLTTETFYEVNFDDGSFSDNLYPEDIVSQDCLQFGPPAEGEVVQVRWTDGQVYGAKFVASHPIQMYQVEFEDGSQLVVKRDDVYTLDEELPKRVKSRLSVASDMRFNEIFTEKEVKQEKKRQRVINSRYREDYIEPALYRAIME
G9a inh = inhibitors of human histone lysine methyltransferase G9a; Q96KQ7; G9a H3K9 monomethylation, AlphaScreen, 2 h; Potency, µM (top dose mostly 102 µM), usual class: inhibitors; 350,000 compounds, 8.8% hits; AID 504332; further: nearly all actives have a fitted effect of over 75% in size
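Signal arises when biotinylated H3K9 peptide, once monomethylated, bridges streptavidin donor and antibody-captured acceptor beads. Enzyme at 20 nM was preincubated 15 min with test compounds; peptide 500 nM and SAM 20 uM then reacted for 2 h.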
HP1b chromo inh = inhibitors of HP1-beta chromodomain binding to methylated histone tails; AID 540317; 390,000 compounds, 0.56% hits; Potency, µM (series often up to 114 µM), hits mostly inhibitors; AlphaScreen HP1-beta / biotin-H3K9me3 peptide binding; further: nearly all actives have a fitted effect of over 70% in size
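AlphaScreen: HP1-beta (50 nM) preformed 30 min with biotin-H3(1-18)K9me3 peptide (50 nM) in PBS pH 7.4, 0.01% Tween-20. Compound added for 30 min at RT, then streptavidin donor/nickel chelate acceptor beads (10 ug/mL) for 30 min.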
Sfp inh = inhibitors of Bacillus subtilis Sfp phosphopantetheinyl transferase | AID 1490 | Biochemical Sfp PPTase activity, qHTS | 310,000 compounds, 3.5% hits | Potency, µM, hits mostly inhibitors | Q9F4F7;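 further: the enzyme is Sfp with the accession as filed and its product quenches rhodamine fluorescence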
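After 15 min at room temperature with compound, 15 nM Sfp received 5 uM rhodamine-CoA plus 12.5 uM BHQ-2-ybbR (50 mM Hepes pH 7.6, 10 mM MgCl2). Rate came from the fluorescence difference over 30 min, ex 525/em 598 nm.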
PLK1 PBD inh = PLK1 (human) polo-box domain binding inhibition. P53350. Plk1 PBD binding of FITC phosphopeptide, fluorescence polarization. Potency, µM, most hits filed as inhibitors. 360,000 compounds, 2.8% hits. AID 720504; further: series mostly up to about 57 µM; nearly all actives have a fitted effect of over 65% in size
Large screens that a line does not name were inactive; ! = not confirmed by another sample. Only some compounds are listed: those with a hit (about 12% of all), similar ones and a draw of the others. The call rests on the fitted dose curve; in most records, active means well fitted curve in the direction sought with a large enough effect; inconclusive means small, poorly fitted or top-dose-only effect, or another doubt; inactive means no such curve, though single readings can be large; an effect the other way counts as inactive or inconclusive.

O=C(Nc1cccc(C(F)(F)F)c1)c1csc([C@@H]2O[C@H](CO)[C@@H](O)[C@H]2O)n1	none (no result: BAZ2B block, JMJD2A Tudor, G9a inh, HP1b chromo inh, Sfp inh)
O=C(Cn1c(=O)c2cccn2c2cccnc21)NCCCN1CCN(c2ccc(F)cc2)CC1	G9a inh inconclusive
CCN(Cc1ccncc1)C(=O)c1cccc(S(=O)(=O)N2CCCCC2)c1	none (no result: BAZ2B block, G9a inh, Sfp inh)
COc1ccc(NC(=O)C(=O)N/N=C(\C)CC(=O)Nc2ccccn2)c(OC)c1	none
COc1ccc(CCNCC2C(Oc3ccc(Cl)cc3)C(=O)N2c2ccccc2C)cc1OC (centres undefined)	BAZ2B block inconclusive, JMJD2A Tudor inconclusive, G9a inh 45µM
CCc1nn(CC(=O)NCCCN2CCOCC2)c(=O)c2cc3cc(F)ccc3n12	G9a inh 50µM
Cc1cc(-c2ccc(C(C)C)c(S(=O)(=O)N3CCN(c4ccccn4)CC3)c2)on1	none (no result: G9a inh)
C=CCOn1c(-n2nc(C)cc2C)nc2ccccc2c1=O	none
CNC(=O)c1nc[nH]c1C(=O)NC	BAZ2B block inconclusive, JMJD2A Tudor 28µM, G9a inh inconclusive
O=Nc1c(O)ccc2cc(S(=O)(=O)O)ccc12	JMJD2A Tudor 2.82µM (no result: BAZ2B block, G9a inh, Sfp inh)
Cc1cccc(-c2n[nH]c(=S)n2-c2ccccc2)c1[N+](=O)[O-]	JMJD2A Tudor 35µM, G9a inh 2.2µM
CCOc1cc(/C=N/n2c(COc3ccccc3)n[nH]c2=S)ccc1O	JMJD2A Tudor inconclusive, G9a inh 4.5µM
Cc1ccnc2c1ccc1ccccc12	none
COc1ccccc1-n1c(CNC(=O)c2cccs2)n[nH]c1=S	JMJD2A Tudor inconclusive, G9a inh inconclusive
Cc1cccc(NC(=O)c2ccccc2O)c1C	none
OCCN1CCN(CC(O)COc2ccc(Cl)cc2)CC1 (centres undefined)	BAZ2B block inconclusive, G9a inh 50µM
Cc1cccc(C)c1OCC(O)CN1CCC(CN2C(=O)c3cccc4cccc(c34)C2=O)CC1 (centres undefined)	BAZ2B block inconclusive, JMJD2A Tudor inconclusive, Sfp inh inconclusive
COc1cc(NC(=S)Nc2ccc(OC(F)F)cc2)cc(OC)c1	G9a inh inconclusive
N#Cc1ccc(CN2CCC3(CC2)CCN(C(=O)c2csnn2)CC3)cc1	none (no result: BAZ2B block, JMJD2A Tudor, HP1b chromo inh, PLK1 PBD inh)
O=S(=O)(c1ccc(Cl)s1)N1CCN(CCc2ccccc2)CC1	none (no result: G9a inh)
CCOC(=O)/C=C/C(=O)Nc1cccc([N+](=O)[O-])c1	BAZ2B block inconclusive, JMJD2A Tudor inconclusive, G9a inh inconclusive, HP1b chromo inh inconclusive, Sfp inh 2.8µM, PLK1 PBD inh 3.4µM
COc1cc(-c2nc(-c3ccc4c(c3)[nH]c(=O)n4C)no2)cc(OC)c1OC	none (no result: Sfp inh, PLK1 PBD inh)
Cn1c(C(=O)NCCc2ccccc2)cc2cc(S(=O)(=O)N3CCCCC3)ccc21	none (no result: Sfp inh, PLK1 PBD inh)
Nc1ccc(-n2cc(-c3ccccc3)[nH]c2=S)cc1	JMJD2A Tudor inconclusive, G9a inh 7.9µM, Sfp inh 35µM
COc1ccc(-n2nc([N+](=O)[O-])c(=NCCC3=CCCCC3)n2O)cc1	BAZ2B block 20µM, JMJD2A Tudor 40µM, G9a inh 32µM, HP1b chromo inh 45µM
N#C/C(=C\c1ccc(N2CCOCC2)o1)C(=O)NC1CCCCC1	Sfp inh 45µM (no result: G9a inh)
Cc1nnc(N2CCCC(C(=O)NCc3ccccc3F)C2)c2nn(-c3ccccc3)c(C)c12 (centres undefined)	none
Cc1cccc(N2CCN(C(=O)c3csc4ccccc34)CC2C)c1 (centres undefined)	BAZ2B block inconclusive, JMJD2A Tudor inconclusive, G9a inh 50µM
O=c1c2cn(Cc3ccc(F)cc3)c3ccccc3c-2nn1Cc1ccc(F)cc1	G9a inh 32µM
Cc1c(Cl)cccc1NC(=O)c1ccc2c(c1)CCCN2S(C)(=O)=O	none (no result: Sfp inh, PLK1 PBD inh)
Cc1ccc(S(=O)(=O)CC(=O)N2CCN(c3nc4c(F)cccc4s3)CC2)cc1	none (no result: Sfp inh, PLK1 PBD inh)
COc1ccc(S(=O)(=O)N2CCCCC2c2cc(C(=O)Nc3ccc(OC)cc3C)no2)cc1 (centres undefined)	none (no result: BAZ2B block, JMJD2A Tudor, G9a inh, HP1b chromo inh, Sfp inh)
OC(COCC1COc2ccccc2O1)CN1CCN(c2ccccn2)CC1 (centres undefined)	JMJD2A Tudor 45µM!
COc1ccccc1Nc1nc(N)nc(CSc2ncccn2)n1	JMJD2A Tudor inconclusive, PLK1 PBD inh 27µM
CCOC(=O)C1CCN(C2=NC(=O)/C(=C/c3ccc(O)cc3)S2)CC1	G9a inh 40µM, Sfp inh inconclusive, PLK1 PBD inh inconclusive
CC(=O)OC[C@@]12C(=O)[C@@H](O)[C@@H](C)[C@]3(C[C@@H](c4ccoc4)O[C@@H]3OC(C)=O)[C@H]1CCC[C@]21CO1	none (no result: BAZ2B block, JMJD2A Tudor, G9a inh, HP1b chromo inh, PLK1 PBD inh)
CNC(=O)CSc1nnc(COc2ccc([N+](=O)[O-])cc2)n1C	BAZ2B block 56µM
C#CCOCCOCCOCCNc1nc(N2CCN(C(=O)[C@H](CCCCN)n3cc([C@@H](N)CO)nn3)CC2)nc(N2CCN(C(=O)[C@H](Cc3cc4ccccc4[nH]3)n3cc([C@@H](N)CC(C)C)nn3)CC2)n1	BAZ2B block 45µM (no result: JMJD2A Tudor, HP1b chromo inh, PLK1 PBD inh)
Cn1c(-c2cc3c(C(F)(F)F)nn(C)c3s2)n[nH]c1=S	JMJD2A Tudor 11.2µM, G9a inh 31.6µM, Sfp inh inconclusive
CCCn1c2ccc(F)cc2c2nnc(NN)nc21	G9a inh 50µM
COc1ccc(NC(=O)C2CCN(C(=O)c3ccccc3)CC2)c(OC)c1	none (no result: BAZ2B block)
O=C(c1cccs1)N1CCN(Cc2ccccc2[N+](=O)[O-])CC1	BAZ2B block 56.2µM, JMJD2A Tudor inconclusive, G9a inh 11.2µM, HP1b chromo inh inconclusive
COC(=O)C1=C[C@@H](C(=O)OC)C2C3=C(C(=O)[C@@]2(C)NC(=O)c2ccccc2)[C@H](c2ccccc2)n2c(=O)n(-c4ccccc4)c(=O)n2[C@@H]3C1 (some centres undefined)	none (no result: BAZ2B block, G9a inh, PLK1 PBD inh)
C/C=C(\C)C(=O)Nc1cccc(C2=NOC3(C2)C[C@@H](C(N)=O)N(C(=O)/C(C)=C/C)C3)c1 (some centres undefined)	none
CC(C)(C)c1ccc(-c2n[nH]c(=S)n2-c2ccccc2)cc1	G9a inh 2.82µM
CC1(C)CC(=O)C2=C(C1)OC1=C(C(=O)CC(C)(C)C1)C2c1cc([N+](=O)[O-])cc([N+](=O)[O-])c1O	HP1b chromo inh inconclusive, Sfp inh 11.2µM, PLK1 PBD inh 16.8µM
